Experimental findings from PubChem BioAssay (NCATS) are described below.

Values without a mark were called inactive. Results filed as inconclusive are left out. Calls of active or inactive are those of the source. Unless noted, the call rests on the fitted dose curve; in most records, active means well fitted curve in the direction sought with a large enough effect; inconclusive means small, poorly fitted or top-dose-only effect, or another doubt; inactive means no such curve, though single readings can be large; an effect the other way counts as inactive or inconclusive.

Assay [1] concerns the target 3',5'-cyclic-AMP phosphodiesterase 4B (Homo sapiens) (UniProt Q07343). In words: qHTS Assay for Inhibitors of PDE-IV (AID 607; active means well fitted activation curve with a large enough effect in the main read-out, with a control signal flat, not every such curve was filed as active; further: % of control where 0% means no effect). The method, boiled down:
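ACTOne HEK293 cells carry a modified cAMP-gated CNG channel and express endogenous PDE4; plated 1000 cells/well, compounds up to 22.9 uM final. Membrane-potential dye fluorescence (ex 535/em 590) was read; parental cells received 10 uM forskolin + 100 uM RO 20-1724.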

The nature of assay [2]: Cell Viability - Mesenchymal (AID 546).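 Further: cells exposed to compound for 40 hours before reading.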 In short, it runs like this: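 CellTiter-Glo luminescence (intracellular ATP, 20 min room temperature) after 40 hr compound exposure at 37 °C of 1000 glomerulus-derived human kidney mesenchymal cells/well; AC50 values obtained by fitting qHTS concentration-response data to the Hill equation.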
The nature of assay [3]: Cellular Toxicity (caspase-3) HepG2 (AID 654).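 Further: cells exposed to compound for 16 hours before reading; 0% = DMSO alone and 100% = caspase signal from 100 µM tamoxifen.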 In short, it runs like this: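 Caspase 3/7 activation in HepG2 is measured as rising luminescence after a 16 hr treatment at 37 °C. Values are scaled between DMSO basal and 100 uM tamoxifen, and AC50 is fitted with the Hill equation.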
Assay [4] is described as follows: Cellular Toxicity (caspase-3) Jurkat (AID 655).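 Further: cells exposed to compound for 16 h at 37 °C before reading.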 The note with it: Jurkat caspase-3 activation, luminescence, DMSO = 0%, tamoxifen = 100%; at 92.2 µM (top of the series). The method, boiled down: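 Caspase 3/7 activation is scored as increased luminescence in Jurkat cells cultured with compound for 16 hours in complete medium. AC50 values come from Hill fits of qHTS concentration-response data normalized to DMSO and 100 uM tamoxifen controls.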

Assay [5] in a line: Cellular Toxicity (caspase-3) HUV-EC-C (AID 656). The method, boiled down: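 Read-out: luminescence proportional to caspase 3/7 activity, measured 20 min after adding Caspase-Glo 3/7 reagent. Cells (HUV-EC-C) had received compound for 16 hr at 37°C. Increases relative to DMSO and 100 uM tamoxifen gave concentration-response AC50 values.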
The nature of assay [6]: Cellular Toxicity (caspase-3) SHSY5Y (AID 657).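 Further: cells exposed to compound for 16 hours at 37 °C.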 The method, boiled down:
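Cells plated and incubated 5 h at 37 °C, dosed over a concentration range, incubated 16 h, then given Caspase-Glo 3/7 reagent for 1 h at room temperature before luminescence reading. Staurosporine (10 uM) defined full stimulation.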

Assay [7] is described as follows: Cellular Toxicity (caspase-3) BJ (AID 658).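 Further: 0% = DMSO basal and 100% = 10 µM staurosporine.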 In short, it runs like this: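 Caspase-Glo 3/7 luminescence, read 1 hr after reagent at room temperature, in normal BJ fibroblasts exposed 16 hours at 37 °C. AC50 values from Hill-equation concentration-response, scaled between DMSO basal and 10 uM staurosporine as 100%.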
The nature of assay [8]: Cellular Toxicity (caspase-3) MRC-5 (AID 659).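 Further: 0% = DMSO basal and 100% = 10 µM staurosporine.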 In short, it runs like this:
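Luminescent Caspase-Glo 3/7 read-out (1 h, room temperature) after a 16 h, 37 °C compound exposure of MRC-5 lung fibroblasts at 1500 cells/well. Concentration-response AC50 from Hill equation; 0% DMSO, 100% 10 uM staurosporine.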

Assay [9] can be described thus: Cellular Toxicity (caspase-3) Mesangial (AID 660).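 Further: cells exposed to compound for 16 h before the caspase read.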 The method, boiled down: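 Seed cells derived from normal human renal glomeruli, incubate 5 h, add compounds across concentrations and incubate 16 h at 37 °C. Caspase 3/7 activation is then quantified by luciferase light, with AC50 derived by Hill modeling.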
The nature of assay [10]: Cellular Toxicity (caspase-3) SK-N-SH (AID 661).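 Further: 0% = DMSO basal and 100% = 10 µM staurosporine.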 The method, boiled down: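 Cells were seeded and incubated 5 hr at 37 °C, dosed with compound over a concentration range for 16 hr, then given Caspase-Glo 3/7 reagent for 1 hr at room temperature before luminescence reading.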

Chain of 3',5'-cyclic-AMP phosphodiesterase 4B (Homo sapiens) (Q07343 whole entry, looked up): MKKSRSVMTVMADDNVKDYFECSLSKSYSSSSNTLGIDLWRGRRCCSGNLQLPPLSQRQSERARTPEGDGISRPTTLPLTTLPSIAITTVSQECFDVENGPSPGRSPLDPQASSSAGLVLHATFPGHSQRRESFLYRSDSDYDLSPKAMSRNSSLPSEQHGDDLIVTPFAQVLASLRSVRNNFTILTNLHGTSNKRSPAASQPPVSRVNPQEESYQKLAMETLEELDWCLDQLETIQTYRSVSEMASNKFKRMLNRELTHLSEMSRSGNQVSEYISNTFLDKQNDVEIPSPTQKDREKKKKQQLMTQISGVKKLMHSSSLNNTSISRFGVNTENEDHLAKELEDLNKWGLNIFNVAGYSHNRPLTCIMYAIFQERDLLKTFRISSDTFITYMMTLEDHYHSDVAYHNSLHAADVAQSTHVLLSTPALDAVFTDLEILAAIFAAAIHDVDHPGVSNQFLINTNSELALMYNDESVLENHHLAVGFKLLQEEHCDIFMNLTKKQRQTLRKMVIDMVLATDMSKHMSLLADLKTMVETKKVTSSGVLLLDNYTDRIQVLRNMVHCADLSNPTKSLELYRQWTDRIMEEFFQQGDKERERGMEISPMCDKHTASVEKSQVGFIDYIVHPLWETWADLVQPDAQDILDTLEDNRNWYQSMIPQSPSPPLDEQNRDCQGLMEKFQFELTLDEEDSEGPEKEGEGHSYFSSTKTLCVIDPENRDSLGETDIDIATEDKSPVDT

On to `CN(C)CCC[C@@]1(c2ccc(F)cc2)OCc2cc(C#N)ccc21`, for which, in [1], the compound was classed as inactive.
As for `O=C(O)c1ccc(S(=O)(=O)N(Cl)Cl)cc1`, the outcome in assay [2], in [3], in assay [5], in assay [6], in assay [7] and in assay [8] was inactive. Also, the outcome in assay [9] and in [10] was inactive. For the same compound, the caspase-3 activation in assay [4] is 0.943%.
In the case of `CCOc1ccc(NC(C)=O)cc1`, the result in assay [2], in [1], in assay [3], in assay [5], in assay [6] and in [7] was inactive. The result in assay [8], in assay [9] and in assay [10] was inactive. In addition, the caspase-3 activation in [4] is -0.173%.
Turning to `Oc1c(Cl)cc(Cl)c(Cl)c1Cc1c(O)c(Cl)cc(Cl)c1Cl`, the call in [2], in assay [3], in assay [5], in assay [6], in assay [7] and in [8] was inactive. The compound was called inactive in assay [9] and in assay [10].
Consider `C/C=C/c1ccc(O)c(OC)c1`, for which the compound was classed as inactive in [2], in assay [3], in assay [5], in [6], in [7] and in [8]. Also, the compound was classed as inactive in [9] and in assay [10]. For the same compound, in [4], the caspase-3 activation was 1.5%.
For `CCCCC(CC)COC(=O)c1ccc(N(C)C)cc1` (stereo unspecified), the outcome in assay [2], in [3], in assay [5], in [6], in [7] and in [8] was inactive. The compound was called inactive in [9] and in assay [10]. Moreover, the caspase-3 activation in assay [4] is 1.94%.
Regarding `CCCN(CCC)S(=O)(=O)c1ccc(C(=O)O)cc1`, the compound was classed as inactive in assay [2], in assay [1], in [3], in assay [5], in [6] and in assay [7]. In addition, the call in assay [8], in assay [9] and in [10] was inactive. The caspase-3 activation in assay [4] was 1.65%.
Take `C[N+]1(C)CCC(=C(c2ccccc2)c2ccccc2)CC1`: the outcome in assay [1] was inactive.
For the compound `NCCNc1cccc2ccccc12`, the result in assay [2], in [3], in assay [5], in assay [6], in assay [7] and in assay [8] was inactive. Moreover, the call in [9] and in assay [10] was inactive. In addition, in assay [4], the caspase-3 activation is 6.22%.
Take `CCc1cc(Cl)c(OC)c(C(=O)NC[C@@H]2CCCN2CC)c1O`: in assay [1], the compound was called inactive.
Regarding `COc1ccc(C(=O)c2ccccc2O)c(O)c1`, in assay [1], the outcome was inactive.
In the case of `O=C1C(O)=C(O)C(=O)C(O)=C1O`, the compound was classed as inactive in assay [1].
On the same count and under the same terms, the same measure for `CC(C)(C)NC[C@H](O)COc1cccc2c1CCCC2=O`: “inactive”.
As to `CCOc1ccccc1C(N)=O`, the compound was classed as inactive in assay [2], in assay [3], in [5], in assay [6], in assay [7] and in [8]. Moreover, the result in assay [9] and in assay [10] was inactive. Moreover, the caspase-3 activation in [4] was -0.33%.
Regarding `NS(=O)(=O)Cc1noc2ccccc12`, in assay [1], the outcome was inactive.
For `COc1cc(C(=O)NCc2ccc(OCCN(C)C)cc2)cc(OC)c1OC`, in assay [1], the outcome was inactive.
Consider `COc1cc([C@H]2Oc3cc([C@H]4Oc5cc(O)cc(O)c5C(=O)[C@@H]4O)ccc3O[C@@H]2CO)ccc1O`, for which the result in assay [2], in assay [3], in [5], in assay [6], in [7] and in [8] was inactive. Moreover, the outcome in [9] and in assay [10] was inactive. The caspase-3 activation in assay [4] is 7.36%.
Regarding `COc1cc(N)c(Cl)cc1C(=O)NC1CCN(Cc2ccccc2)CC1`, the compound was called inactive in [1].
Regarding `COc1ccc(C(=O)c2ccccc2)c(O)c1`, the result in [2], in [1], in assay [3], in assay [5], in [6] and in assay [7] was inactive. The outcome in assay [8], in assay [9] and in assay [10] was inactive. The caspase-3 activation in assay [4] was 25.4%.
For the compound `NS(=O)(=O)c1cc(C(=O)O)cc(N2CCCC2)c1Oc1ccccc1`, the compound was called inactive in assay [1].
With `C=C[C@H]1CN2CC[C@H]1C[C@@H]2[C@@H](O)c1ccnc2ccc(OC)cc12`, the outcome in assay [2], in assay [3], in [5], in assay [6], in assay [7] and in [8] was inactive. The result in assay [9] and in assay [10] was inactive.
Turning to `CN1CCc2cccc3c2[C@H]1Cc1ccc(O)c(O)c1-3`, in assay [1], the compound was called inactive.
Take `NC(=O)c1ccccc1O`: the result in assay [2], in assay [3], in [5], in [6], in assay [7] and in assay [8] was inactive. The result in assay [9] and in assay [10] was inactive. In addition, the caspase-3 activation in [4] is -0.838%.
Take `CN1CCC(OC(c2ccccc2)c2ccccc2)CC1`: the compound was classed as inactive in assay [1].
Turning to `COc1ccc(C(Cl)=C(c2ccc(OC)cc2)c2ccc(OC)cc2)cc1`, the compound was called inactive in assay [2], in [3], in assay [5], in assay [6], in [7] and in [8]. In addition, the outcome in assay [9] and in assay [10] was inactive. Moreover, in [4], the caspase-3 activation was 2.72%.
In the case of `OC[C@H]1O[C@@H]2O[C@H]3[C@H](O)[C@@H](O)[C@@H](O[C@H]4[C@H](O)[C@@H](O)[C@@H](O[C@H]5[C@H](O)[C@@H](O)[C@@H](O[C@H]6[C@H](O)[C@@H](O)[C@@H](O[C@H]7[C@H](O)[C@@H](O)[C@@H](O[C@H]8[C@H](O)[C@@H](O)[C@@H](O[C@H]1[C@H](O)[C@H]2O)O[C@@H]8CO)O[C@@H]7CO)O[C@@H]6CO)O[C@@H]5CO)O[C@@H]4CO)O[C@@H]3CO`, the compound was called inactive in assay [2], in assay [3], in assay [5], in assay [6], in [7] and in assay [8]. In addition, the call in assay [9] and in assay [10] was inactive. Moreover, the caspase-3 activation in [4] was 1.07%.
For `Oc1ccc(Cl)cc1Cc1cc(Cl)ccc1O`, the caspase-3 activation in assay [4] was 86% (active). The outcome in assay [5], in assay [6], in assay [7], in [8], in [9] and in assay [10] was inactive.
